In PubChem BioAssay (NCATS) one finds Potency data, which are given here for three molecules.

A short description of the experiment: Confirmatory screen GU Rhodamine qHTS for Zika virus inhibitors qHTS (AID 1347157). Also: nearly all actives have a fitted effect of over 70% in size. The essentials: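 Enzyme 25 nM in Tris-HCl pH 8.0 + 0.01% Tween 20; compounds up to 114 microM, 15 min RT dark; + Rhod110 substrate 1.5 microM; read t0 and 15 min; delta fluorescence → % inhibition → 4-parameter Hill fit.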
Background: In qHTS, concentration-response curves come from the screen itself.

Inconclusive results are not listed. The source made the active and inactive calls. Calls follow the shape of the dose curve; as a rule, active = well fitted inhibition curve with a large enough effect; inconclusive = small, poorly fitted or top-dose-only effect; inactive = flat fitted curve, though single readings scatter.
Potency is read from the fitted curve at half-maximal effect.

Turning to `CC(C)=CCOc1ccc(/C=C/C(=O)c2ccc(OCC=C(C)C)cc2OCC(=O)O)cc1`, the Potency was 5.62 µM (active).

As for `Oc1c(Cl)cc(Cl)c(Cl)c1Cc1c(O)c(Cl)cc(Cl)c1Cl`, the Potency is 15.8 µM (active).

Turning to `C=C[C@H]1CN2CC[C@H]1C[C@H]2[C@H](O)c1ccnc2ccc(OC)cc12`, the Potency entry is “inactive”.
